The record followed here is PubChem BioAssay (NCI).

Some test systems named below: HCT-15 colon; HT29 colon; SNB-75 CNS; SNB-19 CNS; U251 CNS; PC-3 prostate; SK-MEL-5 melanoma; UACC-62 melanoma; LOX IMVI melanoma; SK-MEL-28 melanoma; SK-MEL-2 melanoma; EKVX NSCLC; SN12C renal; UO-31 renal; TK-10 renal; ACHN renal; CAKI-1 renal; CCRF-CEM leukemia; MOLT-4 leukemia.
Assay in all cases: NCI-60 one-dose screen, 48 h (100 = growth as untreated, 0 = no growth, -100 = all killed)
Common to all, as to details: 10 µM unless noted

About 83,000 compounds went through this panel and 20% of them were active in at least one assay; those are over-represented in the sample as a whole.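 Percent growth is the endpoint: 0 to 100 indicates growth inhibition (40 means 60% inhibition), 0 means no net growth, and negative values indicate cell death.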 A number with no mark means an inactive call. Active and inactive are the calls of the source. Rule for the calls: active = growth percent below 10; inactive = the rest.

For the molecule `COc1ccccc1/C(C)=N/NC(=O)CSc1nc2ccccc2c(=O)n1Cc1ccc(S(N)(=O)=O)cc1`, the growth with HCT-15 colon was 97.6%; with HT29 colon, 114%; in the assay with SNB-75 CNS it was 89.7%; in the assay with SNB-19 CNS, 93.3%; with U251 CNS, 103%; in the assay with PC-3 prostate, 111%. For the same molecule, the growth in the assay on SK-MEL-5 melanoma is 97.5%; with UACC-62 melanoma, 97.4%; in the assay with LOX IMVI melanoma, 89.9%; with SK-MEL-28 melanoma, 114%; in the assay with SK-MEL-2 melanoma, 106%; in the assay with EKVX NSCLC it was 85.6%. The growth in the assay on SN12C renal was 102%; with UO-31 renal, 77.3%; with TK-10 renal, 96.1%; in the assay with ACHN renal it was 105%; in the assay with CAKI-1 renal it was 85.4%; in the assay on CCRF-CEM leukemia, 94.5%. In the assay on MOLT-4 leukemia, the growth is 97%.
Regarding `C=C1C(=O)O[C@H]2[C@H]1CC/C(COC(=O)NCCc1c[nH]c3ccc(OC)cc13)=C\CC[C@@]1(C)O[C@@H]21`, the growth is -54.7% (active) with HCT-15 colon; -15.2% (active) in the assay with HT29 colon; 55.5% in the assay on SNB-75 CNS; 51.6% in the assay with SNB-19 CNS; 35.5% with U251 CNS; 54.7% in the assay with PC-3 prostate. Further, the growth in the assay with SK-MEL-5 melanoma is 64.7%; in the assay on UACC-62 melanoma, 21.6%; with LOX IMVI melanoma, -22.4% (active); with SK-MEL-28 melanoma it was -10.8% (active); in the assay with SK-MEL-2 melanoma it was 62.1%; in the assay on EKVX NSCLC, 19.8%. Besides, the growth in the assay on SN12C renal is -34.4% (active); in the assay with UO-31 renal it was -99.3% (active); with TK-10 renal, -13.1% (active); in the assay with ACHN renal, -59% (active); in the assay with CAKI-1 renal it was -66.2% (active); with CCRF-CEM leukemia it was -6.35% (active). For the same molecule, the growth in the assay with MOLT-4 leukemia was 3.53% (active).
Take `O=S(=O)(NCCNc1nccc(-c2c(-c3cccc(O)c3)nc3occn23)n1)c1ccc(C(F)(F)F)cc1`: the growth in the assay with HCT-15 colon is 108%; with HT29 colon, 72.9%; with SNB-75 CNS, 92.5%; with SNB-19 CNS, 115%; with U251 CNS, 104%; in the assay with PC-3 prostate it was 99.7%. Moreover, the growth with SK-MEL-5 melanoma was 55.7%; in the assay with UACC-62 melanoma, 26.7%; in the assay on LOX IMVI melanoma, 75.1%; in the assay on SK-MEL-28 melanoma, 58.3%; in the assay on SK-MEL-2 melanoma it was 93.7%; with EKVX NSCLC, 105%. Besides, the growth in the assay with SN12C renal is 102%; in the assay on UO-31 renal it was 93.9%; in the assay with TK-10 renal, 137%; with ACHN renal it was 84.4%; with CAKI-1 renal, 69.6%; in the assay on CCRF-CEM leukemia it was 106%. The growth with MOLT-4 leukemia was 111%.
In the case of `COc1ccccc1NC(=O)C1CC(c2ccc(F)cc2)=NO1` (configuration not stated), the growth with HCT-15 colon is 99.2%; with HT29 colon it was 103%; with SNB-75 CNS it was 87.9%; in the assay with SNB-19 CNS it was 96.8%; in the assay with U251 CNS, 96.3%; with PC-3 prostate it was 104%. Moreover, the growth with SK-MEL-5 melanoma is 95.3%; in the assay on UACC-62 melanoma, 96%; with LOX IMVI melanoma, 95.5%; in the assay with SK-MEL-28 melanoma, 107%; in the assay on SK-MEL-2 melanoma, 103%; in the assay on EKVX NSCLC it was 89.8%. Also, the growth is 96.3% with SN12C renal; 82.9% with UO-31 renal; 105% in the assay with TK-10 renal; 107% with ACHN renal; 95.3% with CAKI-1 renal; 104% in the assay with CCRF-CEM leukemia. Also, the growth in the assay with MOLT-4 leukemia is 103%.
`Cc1ccc(/C=N/NC(=O)CSc2nc3ccccc3c(=O)n2Cc2ccc(S(N)(=O)=O)cc2)cc1`: the growth in the assay with HCT-15 colon was 89.3%; with HT29 colon, 86.3%; with SNB-75 CNS, 71%; in the assay on SNB-19 CNS it was 89.9%; in the assay with U251 CNS it was 93.9%; in the assay with PC-3 prostate it was 89.3%. Also, the growth was 74.4% in the assay with SK-MEL-5 melanoma; 78.1% with UACC-62 melanoma; 82.9% in the assay on LOX IMVI melanoma; 93.2% in the assay with SK-MEL-28 melanoma; 94% in the assay with SK-MEL-2 melanoma; 90.8% in the assay with EKVX NSCLC. In addition, the growth in the assay with SN12C renal is 97.3%; in the assay on UO-31 renal it was 80.8%; with TK-10 renal, 106%; with ACHN renal it was 100%; in the assay on CAKI-1 renal, 64%; in the assay on CCRF-CEM leukemia it was 87.8%. Moreover, in the assay on MOLT-4 leukemia, the growth was 86.8%.
As to `COc1ccc(CC(C)=C(c2ccc(OCCN3CCCCCC3)cc2)c2ccc(OCCN3CCCCCC3)cc2)cc1`, the growth is -95.9% (active) in the assay with HCT-15 colon; -85% (active) in the assay on HT29 colon; -92.9% (active) in the assay on SNB-75 CNS; -95% (active) with SNB-19 CNS; -91.4% (active) in the assay on U251 CNS; -87.2% (active) with PC-3 prostate. Further, the growth in the assay with SK-MEL-5 melanoma is -97.9% (active); with UACC-62 melanoma it was -97.1% (active); in the assay on LOX IMVI melanoma it was -100% (active); in the assay on SK-MEL-28 melanoma it was -99.1% (active); in the assay on SK-MEL-2 melanoma it was -82.2% (active); with EKVX NSCLC, -93.6% (active). Also, the growth is -92.4% (active) with SN12C renal; -98.8% (active) in the assay on UO-31 renal; -87.3% (active) with TK-10 renal; -100% (active) in the assay on ACHN renal; -92.5% (active) with CAKI-1 renal; -57.9% (active) in the assay on CCRF-CEM leukemia. Also, the growth in the assay on MOLT-4 leukemia was -67.5% (active).
With `CC(=O)Nc1ccc(-n2cnc3cc(-c4ccc(OCCN5CCCCC5)cc4)ccc32)cc1`, the growth in the assay on HCT-15 colon was 43.6%; in the assay with HT29 colon, 2.12% (active); with SNB-75 CNS, 88.2%; in the assay on SNB-19 CNS it was 88%; in the assay on U251 CNS, 44%; in the assay with PC-3 prostate, 64.3%. Moreover, the growth in the assay on SK-MEL-5 melanoma was 79%; in the assay with UACC-62 melanoma it was 120%; in the assay on LOX IMVI melanoma it was 86.8%; in the assay on SK-MEL-28 melanoma, 107%; in the assay on SK-MEL-2 melanoma, 119%; in the assay on EKVX NSCLC it was 97.9%. Also, the growth in the assay on SN12C renal was 67.1%; in the assay on UO-31 renal, 56.3%; with TK-10 renal it was 146%; in the assay with ACHN renal it was 76.8%; in the assay with CAKI-1 renal it was 84.2%; with CCRF-CEM leukemia it was 54.8%. The growth with MOLT-4 leukemia is 73.1%.
For the molecule `CCOC(=O)c1ccc2c(c1)ncn2-c1ccc(NC(=O)Nc2cccc(C)c2)cc1`, the growth in the assay on HCT-15 colon was 13.6%; in the assay with HT29 colon it was 49.1%; in the assay with SNB-75 CNS, 87.6%; in the assay with SNB-19 CNS, 49.8%; in the assay on U251 CNS it was 46.1%; in the assay on PC-3 prostate it was 67.4%. Moreover, the growth in the assay with SK-MEL-5 melanoma was 83.2%; in the assay with UACC-62 melanoma, 71.3%; in the assay with LOX IMVI melanoma, 5.37% (active); in the assay on SK-MEL-28 melanoma it was 88.7%; in the assay on SK-MEL-2 melanoma, 85.4%; in the assay on EKVX NSCLC, 84.7%. Also, the growth is 69.6% in the assay with SN12C renal; 66.6% in the assay with UO-31 renal; 123% with TK-10 renal; 66.7% in the assay with ACHN renal; 74.6% in the assay with CAKI-1 renal; 45.8% in the assay on CCRF-CEM leukemia. Further, the growth with MOLT-4 leukemia is 43.2%.
